An excerpt weighted towards active compounds, which were near 7.8% of everything screened.
LASV entry inh: inhibitors of Lassa virus binding or cell entry; Lassa virus pseudotype entry inhibition, cell reporter; Potency, µM (doses to about 37.9 µM), hits mostly inhibitors; 300,000 compounds, 1.2% hits; AID 540256; calls by dose curve; tested in HEK293 cells; further: nearly all actives have a fitted effect of over 50% in size
VACV Venus inh: inhibitors of vaccinia virus (Venus reporter); Vaccinia virus Venus reporter expression, fluorescence; Potency, µM (highest dose often 36.5 µM), most hits filed as inhibitors; AID 720580; 330,000 compounds, 0.46% hits; calls by dose curve; tested in A549 cells; further: nearly all actives have a fitted effect of over 30% in size
Marburg entry inh: blocks Marburg virus binding to or entry into cells; Marburg virus pseudotyped entry inhibition, cell reporter; Potency, µM (titrated, usually from 37.8 µM), actives largely listed as inhibitors; 300,000 compounds, 1.8% hits; AID 540276; calls by dose curve; tested in HEK293 cells
HCMV inh: human cytomegalovirus inhibition; HFF cells, HCMV-luciferase reporter, 72 h; stronger effect = lower value; activity change, negative = inhibition, % at 57.5 µM; 410,000 compounds, 4.5% hits; in the data active means activity change below about -60%; inconclusive means no clear call, values can overlap the other calls; inactive means above about -39%
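Human foreskin fibroblasts infected with luciferase-reporter HCMV at MOI 1 PFU/cell, compounds at two doses. Luciferase measured 72 h post infection; normalized to buffer-only basal and Salinomycin (10uM) controls.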
VACV mCherry inh: inhibitors of vaccinia virus infection (mCherry reporter signal); Vaccinia virus mCherry reporter infection, fluorescence; Potency, µM (top dose mostly 36.5 µM), actives largely listed as inhibitors; 310,000 compounds, 0.63% hits; calls by dose curve; tested in A549 cells; further: nearly all actives have a fitted effect of over 35% in size
HCV inh: inhibitors of hepatitis C virus infection | Potency, µM (doses to about 41.8 µM), most hits filed as inhibitors | Huh7.5.1 HCVcc-Cre infection, luciferase reporter, 44 h | AID 651820 | 340,000 compounds, 3.4% hits; active means well fitted inhibition curve with a large enough effect; inconclusive means small, poorly fitted or top-dose-only effect, or another doubt; inactive means no such curve, though single readings can be large or run the other way
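Infectious HCV cell culture screen: compound-treated cells (1,000/well, pre-plated 4 h) are infected with HCVcc-Cre at roughly 0.5 moi and grown 44 h. Infection is quantified by luciferase signal after 15 min substrate incubation at room temperature.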
Each line names hits and unclear results; the compound was inactive in the other large screens.

Cc1nc(SCc2nc3ccccc3[nH]2)c2oc3ccc(Br)cc3c2n1	none (no result: LASV entry inh, VACV Venus inh, Marburg entry inh, VACV mCherry inh, HCV inh)
CCc1ccc(CNC(=O)c2cccc(-n3c(C)nc4cccnc43)c2)cc1	none (no result: Marburg entry inh, HCV inh)
COc1cc2ncnc(NCc3ccccc3F)c2cc1OC	none (no result: LASV entry inh, VACV Venus inh, Marburg entry inh, VACV mCherry inh)
CCC(C)(C)C1CCc2c(sc(N)c2C(N)=O)C1 (stereo not given)	LASV entry inh inconclusive, Marburg entry inh inconclusive, HCMV inh -76.0, HCV inh inconclusive
CCCOC(=O)C(C)n1c(-c2ccccc2)nc2ccccc2c1=O (stereo not given)	VACV mCherry inh inconclusive
Cc1nc(-c2ccccc2)sc1-c1nc(-c2ccncc2)ncc1S(=O)(=O)c1ccccc1	LASV entry inh inconclusive, Marburg entry inh 4.5µM, HCMV inh -82, HCV inh inconclusive
Clc1ccc(C2=Nn3c(nnc3-c3cc(-c4ccccc4)n[nH]3)SC2)cc1	LASV entry inh inconclusive, Marburg entry inh inconclusive, HCV inh inconclusive (no result: VACV Venus inh, VACV mCherry inh)
Cc1c(C(=O)N2CCN(C)CC2)sc2ncnc(NCC3(c4ccccc4)CCOCC3)c12	none (no result: LASV entry inh, Marburg entry inh, HCMV inh, HCV inh)
CCS(=O)(=O)N1CC(=O)N(c2cccc(Cl)c2C)C(C)(C(=O)NC2CCCCC2)C1 (stereo not given)	none (no result: Marburg entry inh, HCV inh)
C=CCn1c(O)c(C(C)=NCc2cccnc2)c(=O)[nH]c1=O	LASV entry inh inconclusive (no result: VACV Venus inh, VACV mCherry inh)
Cc1ccc(NC(=O)CCC(=O)c2cccs2)cc1F	HCMV inh -63.8
CCCC1C(=O)n2c(nc3ccccc32)N=C1C (stereo not given)	none (no result: LASV entry inh, VACV Venus inh, HCMV inh, VACV mCherry inh, HCV inh)
Cc1csc(N/N=C/c2c(F)cccc2Cl)n1	VACV Venus inh 5µM, VACV mCherry inh 3.5µM
COc1cccc2c1O/C(=N\O)C(C(=O)Nc1ccc(C)cc1)C2 (stereo not given)	HCMV inh -60.1, HCV inh inconclusive (no result: LASV entry inh, VACV Venus inh, Marburg entry inh, VACV mCherry inh)
CCOC(=O)c1cnc(N2CC2)nc1N	LASV entry inh inconclusive, Marburg entry inh 10µM, HCMV inh -68.4
CC(C)c1ccc(NC(=S)NC2CCN(Cc3ccccc3)CC2)cc1	LASV entry inh 18µM, VACV Venus inh inconclusive, Marburg entry inh inconclusive, VACV mCherry inh inconclusive, HCV inh inconclusive
O=[N+]([O-])c1ccccc1CNc1ccc(NCc2ccccc2[N+](=O)[O-])cc1	HCMV inh -73.5 (no result: LASV entry inh, VACV Venus inh, Marburg entry inh, VACV mCherry inh, HCV inh)
C=C[C@]1(C)C=C2CCC3[C@](C)(CCC[C@@]3(C)C(=O)O)C2CC1 (stereo not given in full)	HCV inh 2.24µM (no result: LASV entry inh, Marburg entry inh, HCMV inh)
COc1cccc(/C=C2\SC(=S)N(CCCC(=O)N3CCCCC3CCO)C2=O)c1 (stereo not given)	HCMV inh -110, HCV inh inconclusive (no result: LASV entry inh, VACV Venus inh, Marburg entry inh, VACV mCherry inh)
CCSc1ccc(-c2nn(-c3ccccc3)cc2/C=C(/C#N)C(=O)NCCCOC)cc1	none
CCOC(=O)c1ccc(N2N=C(C)/C(=C/C=C/c3ccco3)C2=O)cc1	LASV entry inh inconclusive (no result: VACV Venus inh, VACV mCherry inh)
O=c1[nH]c(=O)n([C@H]2C[C@H](O)[C@@H](CO)O2)cc1C(F)(F)F	LASV entry inh inconclusive, VACV Venus inh inconclusive, Marburg entry inh inconclusive, VACV mCherry inh inconclusive, HCV inh inconclusive
CCc1cc2c(nc1CC)CCN(CC/C(C)=N/OC[C@@H](O)[C@@H]1O[C@@H]3OC(C)(C)O[C@@H]3[C@H]1O)C2	none (no result: LASV entry inh, VACV Venus inh, HCMV inh, VACV mCherry inh, HCV inh)
CCOC(=O)c1cnc(SC)nc1N	none (no result: VACV mCherry inh)
CSc1ccccc1NC(=O)Cc1ccccc1	none
COc1ccccc1CNC(=O)c1cnn2c(C)c(Cc3ccc(F)cc3)c(C)nc12	LASV entry inh inconclusive (no result: Marburg entry inh, HCV inh)
O=C(/C=C\c1ccco1)Nc1nc(-c2ccccc2)cs1	LASV entry inh inconclusive, Marburg entry inh inconclusive
O=C(CSc1nc2ccccc2c(=O)n1CC1CCCO1)NCc1ccccc1 (stereo not given)	none
O=c1[nH]c(=O)n(C2C[C@H](O)[C@@H](CO)O2)cc1C(F)(F)F (stereo not given in full)	VACV Venus inh inconclusive, VACV mCherry inh 0.5µM (no result: LASV entry inh, Marburg entry inh)
CCOC(=O)c1c(C)[nH]c(C)c1C(=O)COC(=O)c1ccc(S(=O)(=O)N(CC)CC)cc1	LASV entry inh inconclusive, HCV inh 25µM (no result: VACV Venus inh, VACV mCherry inh)
CCc1cccc2c1NC(=O)C21N2CCCC2C(C(=O)c2ccc3ccccc3c2)C12C(=O)Nc1ccccc12 (stereo not given)	LASV entry inh inconclusive, Marburg entry inh 10µM, HCMV inh -93, HCV inh inconclusive
CCOC(=O)c1c(C)[nH]c(C)c1C(=O)COC(=O)c1cccc(S(=O)(=O)N(CC)CC)c1	LASV entry inh 22µM, VACV mCherry inh inconclusive, HCV inh inconclusive
Nc1nc(=S)[nH]c2n[nH]nc12	none (no result: LASV entry inh, Marburg entry inh, HCMV inh, HCV inh)

Assay outcomes: PubChem BioAssay, National Center for Advancing Translational Sciences (NCATS)
